A selection: hits, their analogues and other compounds. The true share with any hit is near 2.6%.
CRFR2-BP antag: antagonists of CRF-BP/CRF-R2 complex, primary screen, cell-based, HEK293, calcium dye fluorescence, uHTS | CRF-induced calcium fluorescence | 350,000 tested, 0.59% active | AID 588475, 2011 | inhibition, % at 11.8 µM;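 active = inhibition of the ligand-induced calcium signal above about 50% at the single tested concentration, limit read from the data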
PABP1 MLLE inh: inhibitors of PABP1 MLLE–PAM2 peptide binding, primary screen, biochemical, fluorescence polarization, FITC-PAM2, GST-MLLE; Polyadenylate-binding protein 1 (Homo sapiens), P11940; inhibition, % at 20 µM; 360,000 tested, 0.36% active; in the data active = inhibition above about 35%, passing the limit was not always enough
eIF4H inh: human eIF4H binding inhibitors, primary screen, translation initiation inhibitor project, biochemical, uHTS, fluorescence polarization; 290,000 tested, 0.94% active; eIF4H fluorescence polarization binding assay; inhibition, % at 35 µM;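 also: calls also rest on retests at 20 µM and on dose response follow-up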
PHOSPHO1 inh: PubChem AID 1565; Phosphoethanolamine/phosphocholine phosphatase (Homo sapiens), Q8TCT1; recombinant PHOSPHO1, absorbance phosphatase assay; inhibition, % at 13.3 µM; 290,000 tested, 1.1% active; in the data active = inhibition above about 60%
Target sequence (Q8TCT1 whole entry, looked up): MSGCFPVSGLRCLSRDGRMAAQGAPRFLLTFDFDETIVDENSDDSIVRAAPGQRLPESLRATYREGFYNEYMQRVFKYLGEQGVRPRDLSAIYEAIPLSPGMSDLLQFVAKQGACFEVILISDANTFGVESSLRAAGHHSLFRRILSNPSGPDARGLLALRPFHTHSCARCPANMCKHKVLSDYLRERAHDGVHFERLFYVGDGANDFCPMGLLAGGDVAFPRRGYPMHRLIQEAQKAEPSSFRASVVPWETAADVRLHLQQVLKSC
PABP FP inh: PABP poly(A) RNA binding inhibitors, primary screen, biochemical, fluorescence polarization, uHTS. inhibition, % at 35 µM. 290,000 tested, 1% active;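 also: calls also rest on retests at 20 µM and on dose response follow-up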
Each line names hits and unclear results; the compound was inactive in the other large screens. Unless noted, no rule for the calls is given here.

O=[n+]1c2c(n([O-])c3cc(Br)ccc31)CCCC2	none
Cc1ccc(N2C(=O)[C@@H]3[C@H](C2=O)C2c4ccccc4C=CN2[C@@H]3C(=O)c2ccco2)cc1 (some centres undefined)	PABP1 MLLE inh 36.8, PHOSPHO1 inh 73.8
Cc1cccn2cc(CNc3ccccc3)nc12	none
Fc1cccc(Cl)c1C1Nc2cccc3cccc(c23)N1	eIF4H inh 96, PABP FP inh 87 (no result: PHOSPHO1 inh)
Cc1ccccc1NC(=O)CN1C(=O)S/C(=C\c2cccn2-c2cccc(C(=O)O)c2)C1=O	eIF4H inh 81, PABP FP inh 38
CC1(C(=O)NS(=O)(=O)c2cccc(F)c2)CCN1C(=O)C1(c2ccc(Cl)cc2)CCC1 (centres undefined)	none (no result: CRFR2-BP antag, eIF4H inh, PHOSPHO1 inh, PABP FP inh)
CC(C)(C)c1cc[n+](-c2nc([O-])sc2C=O)cc1	none
Cc1ccc(-c2n[nH]c(=S)n2/N=C/c2cccn2C)cc1	CRFR2-BP antag 51.8
O=C(Nc1cccn(Cc2c(Cl)cccc2Cl)c1=O)c1c(Cl)cccc1Cl	CRFR2-BP antag 52
O=C1C(NS(=O)(=O)c2cccs2)=C(N2CCN(c3ccccc3)CC2)C(=O)c2ccccc21	PHOSPHO1 inh 76.1
O=C(OCC(=O)N1CCNC1=O)c1ccccc1Cl	none (no result: eIF4H inh, PHOSPHO1 inh, PABP FP inh)
Cc1ccccc1/C=C/C(=O)N1CCOCC1	none
COc1ccc(N2CCN(C(c3cccs3)C(C)NC(=O)C(=O)N3CCOCC3)CC2)cc1 (centres undefined)	PHOSPHO1 inh 64.9
CC(C)C(=O)N1CCC1(C)C(=O)Nc1cc(-c2ccccc2)nn1C (centres undefined)	none (no result: CRFR2-BP antag, eIF4H inh, PHOSPHO1 inh, PABP FP inh)
COCc1cc(C)nc(SCC(=O)Nc2nc(C)cs2)c1C#N	none
Nc1ccc2c(c1)C(=NO)c1ccccc1-2	CRFR2-BP antag 96.2 (no result: eIF4H inh, PHOSPHO1 inh, PABP FP inh)
CCOC(=O)c1cccc(NS(=O)(=O)Cc2ccccc2)c1	CRFR2-BP antag 149
Cc1ccc(C)c(N(CC(=O)N/N=C/c2ccc(-c3ccc([N+](=O)[O-])cc3)o2)S(=O)(=O)c2ccccc2)c1	eIF4H inh inconclusive
N#Cc1ccc(-c2nc3c4ccccc4ccn3c2Cc2cccc(Cl)c2)cc1	none (no result: CRFR2-BP antag, eIF4H inh, PHOSPHO1 inh, PABP FP inh)
CCOC(=O)C1CCCN(S(=O)(=O)c2ccccc2)C1 (centres undefined)	CRFR2-BP antag 78
CCCCn1c(=NC(=O)c2cccnc2)c(C#N)cc2c(=O)n3cccc(C)c3nc21	eIF4H inh inconclusive, PHOSPHO1 inh 78, PABP FP inh inconclusive
CN(C)/C=N/c1sc2c(c1C(N)=O)CCCC2	none
C=CCn1c(SCC(=O)Nc2cc(C)on2)nc2ccccc21	none (no result: eIF4H inh, PHOSPHO1 inh, PABP FP inh)
CCCCN(C)C(=O)c1ccc(Nc2nc(C(N)COCc3ccccc3)cs2)nc1 (centres undefined)	none (no result: CRFR2-BP antag, eIF4H inh, PHOSPHO1 inh, PABP FP inh)
CCCS(=O)(=O)N1CCN(Cc2c[nH]c3ccccc23)CC1	none
CCc1c(C)nc(SCC(=O)N2CCN(c3ccccc3OC)CC2)[nH]c1=O	CRFR2-BP antag 57.6
Cc1ccc(NC(=O)c2cc(N3C(=O)C=CC3=O)ccc2Cl)cc1C	eIF4H inh inconclusive, PABP FP inh active
COC(=O)/C=c1/sc2nc3ccccc3n2c1=O	none
COc1ccc(NC(=O)C2(C)CCN2C(=O)CC2CCCC2)cc1OC (centres undefined)	none (no result: CRFR2-BP antag, eIF4H inh, PHOSPHO1 inh, PABP FP inh)
Cc1ccc(-n2c(-c3cccnc3)n[nH]c2=S)c(C)c1	PHOSPHO1 inh 60.1
Cc1ccc(C)c(Nc2ncccc2C(=O)NCc2cccs2)c1	eIF4H inh inconclusive, PABP FP inh 76
COc1ccc(Cl)cc1NC(=O)CN(C)C(=O)Cn1cnnn1	none (no result: eIF4H inh, PHOSPHO1 inh, PABP FP inh)
COc1ccc(CNC(=O)C2CCN(S(=O)(=O)c3ccc4c(c3)CC(C)N4C(C)=O)CC2)cc1 (centres undefined)	none
CCC(C)[C@H](NC(=O)[C@@H]1Cc2ccccc2CN1C(=O)OC(C)(C)C)C(=O)NCC1CCC(C(=O)O)CC1 (some centres undefined)	CRFR2-BP antag 81
Cc1ccc(-n2nc3c(c2NC(=O)c2ccc(OC(C)C)cc2)CS(=O)C3)cc1 (centres undefined)	CRFR2-BP antag 67.7
COc1cc(C=O)ccc1Oc1cnccn1	CRFR2-BP antag 55.9
CC1(C)C2CC=C(/C=N/NC(=O)c3ccc(O)cc3)C1C2 (centres undefined)	none
Nc1ncnc2c1ncn2[C@@H]1O[C@H](C(=O)NS(=O)(=O)c2cccs2)[C@@H](O)[C@H]1O	none (no result: CRFR2-BP antag, eIF4H inh, PHOSPHO1 inh, PABP FP inh)
CCN(CC(=O)N1CCOCC1)S(=O)(=O)c1ccc(Cl)cc1	none
COc1ccc2[nH]c(=O)c(CNc3ccccc3)cc2c1	none
CCOc1ccc(C(=O)Nc2c3c(nn2-c2ccc(C)cc2)CS(=O)C3)cc1OCC (centres undefined)	none
COc1ccc(/C=N/NC(=O)c2ccc(=O)n(C)c2)cc1OC	none
COc1ccc(/C=N/OCC(=O)N=Nc2c(O)[nH]c3ccc(Br)cc23)cc1	CRFR2-BP antag 55
COc1cc(NC(=O)CSc2cc(C)c3cc(C)cc(C)c3n2)c(C(=O)O)cc1OC	CRFR2-BP antag 64.9
COc1cccc(C2C(C(=O)c3ccc(C)o3)=C(O)C(=O)N2CCN2CCOCC2)c1OC (centres undefined)	CRFR2-BP antag 124
CS/C(=N\S(=O)(=O)c1ccccc1)c1ccccc1	none
O=C(CN1CCN(Cc2ccc3c(c2)OCO3)CC1)c1c[nH]c2ccccc12	PHOSPHO1 inh 84
Cc1ccc(-n2ncc3c(NNC(=O)c4ccco4)ncnc32)c(C)c1	none
COc1ccc(-c2cnc3c(NC(C)=O)cc(-c4ccc(C(=O)N5CCOCC5)cc4)cn23)cc1OC	none (no result: CRFR2-BP antag, eIF4H inh, PHOSPHO1 inh, PABP FP inh)
COc1cc2oc(=O)cc(CN3CCOCC3)c2cc1Cl	none (no result: CRFR2-BP antag, eIF4H inh, PHOSPHO1 inh, PABP FP inh)
COc1ccc(OCC(=O)Nc2ccccc2Cl)cc1	none
Cc1cccc(OC(=O)n2c(=S)oc3cc(Cl)ccc32)c1	eIF4H inh inconclusive, PABP FP inh 86
O=C(CC1C(=O)NCCN1C(=O)Nc1ccccc1)Nc1ccc2c(c1)OCO2 (centres undefined)	CRFR2-BP antag 73.6
COc1ccc(N2C(=O)[C@@H]3[C@H](C2=O)[C@H]2c4ccccc4C=CN2[C@@H]3C(=O)Nc2ccccc2)cc1	eIF4H inh inconclusive, PABP FP inh inconclusive
CCC(CC)C(=O)c1c[nH]c(C(=O)N2CCN(c3ccc(OC)cc3)CC2)c1	none
Cc1csc(=Nc2ccccc2)n1Cc1ccco1	CRFR2-BP antag 53
O=C(CCOc1ccccc1)Nc1ccc([N+](=O)[O-])cc1	CRFR2-BP antag 67
COc1cccc(-c2cc3nc(C)c(C)c(N4CCN(C(=O)c5ccoc5)CC4)n3n2)c1	none (no result: eIF4H inh, PHOSPHO1 inh, PABP FP inh)
CCOc1ccc(NC(=O)CSc2ccc3nnc(-c4cccnc4)n3n2)cc1	CRFR2-BP antag 125
CC(=O)Nc1ccc(-c2ccnc3c2CC(C)(C(=O)Nc2ccc(C(C)C)cc2)O3)cc1 (centres undefined)	none (no result: CRFR2-BP antag, eIF4H inh, PHOSPHO1 inh, PABP FP inh)
CC(NC(=O)c1ccccc1F)c1nnc(SCC(=O)NC2=NCCS2)n1C (centres undefined)	eIF4H inh 90, PABP FP inh 75
CC(=O)CSc1ncnc2sc3c(c12)CCC3	none
COc1cccc2c(=O)n(CC(=O)Nc3ccccc3F)ccc12	eIF4H inh inconclusive, PABP FP inh 12
COC[C@@H]1CCCN1[C@H]1CS(=O)(=O)N[C@@H]1COCc1ccccc1	none (no result: CRFR2-BP antag, eIF4H inh, PHOSPHO1 inh, PABP FP inh)
CC(=O)Nc1ccc(NC(=O)COc2ccc([N+](=O)[O-])cc2)cc1	CRFR2-BP antag 60

Screening data: PubChem BioAssay, Sanford-Burnham Center for Chemical Genomics
